These results are taken from publication PMC11006913.

Assay in all cases: PBM; 200 nM protein, PBS
Holding throughout (details): dsDNA, one strand shown

In test [1] the target is ALX4 (Homo sapiens, UniProt Q9H161 200-286).
Test [2] addresses HOXB6 (Homo sapiens, UniProt P17509 132-218, K202E).
Test [3] addresses ALX4 (Homo sapiens, UniProt Q9H161 200-286, Q225E).
Test [4] concerns the target HOXB6 (Homo sapiens, UniProt P17509 132-218).
In test [5] the target is PRRX1 (Homo sapiens, UniProt P54821 80-166, F113S).
PRRX1 (Homo sapiens, UniProt P54821 80-166, F113S), sequence (P54821 80-166 F113S): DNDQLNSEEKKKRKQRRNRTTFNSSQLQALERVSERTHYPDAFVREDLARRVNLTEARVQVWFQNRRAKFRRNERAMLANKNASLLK
The target in test [6] is PRRX1 (Homo sapiens, UniProt P54821 80-166).
PRRX1 (Homo sapiens, UniProt P54821 80-166), sequence (P54821 80-166): as the sequence (P54821 80-166 F113S) above, with S34F counted along it

ALX4 (Homo sapiens, UniProt Q9H161 200-286, Q225E), sequence (Q9H161 200-286 Q225E): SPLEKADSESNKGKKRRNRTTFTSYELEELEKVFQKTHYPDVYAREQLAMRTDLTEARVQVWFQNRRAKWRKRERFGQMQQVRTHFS
ALX4 (Homo sapiens, UniProt Q9H161 200-286), sequence (Q9H161 200-286): as the sequence (Q9H161 200-286 Q225E) above, with E26Q counted along it
HOXB6 (Homo sapiens, UniProt P17509 132-218), sequence (P17509 132-218): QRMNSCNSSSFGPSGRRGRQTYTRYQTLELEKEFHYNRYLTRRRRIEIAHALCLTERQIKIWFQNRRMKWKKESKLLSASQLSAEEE
HOXB6 (Homo sapiens, UniProt P17509 132-218, K202E), sequence (P17509 132-218 K202E): as the sequence (P17509 132-218) above, with K71E counted along it

With CTTCCCGC, the binding signal was 8.12 upbm affinity estimate (log intensity, higher = more binding, comparable within an allelic series) in the test with ALX4 [1]; 9.12 upbm affinity estimate (log intensity, higher = more binding, comparable within an allelic series) with HOXB6 [2]; 8.22 upbm affinity estimate (log intensity, higher = more binding, comparable within an allelic series) with ALX4 [3]; 9.02 upbm affinity estimate (log intensity, higher = more binding, comparable within an allelic series) with HOXB6 [4].

As to CGAGGGCA, the binding signal in the test with ALX4 [1] was 8.31 upbm affinity estimate (log intensity, higher = more binding, comparable within an allelic series); with PRRX1 [5] it was 9.29 upbm affinity estimate (log intensity, higher = more binding, comparable within an allelic series); with ALX4 [3], 8.26 upbm affinity estimate (log intensity, higher = more binding, comparable within an allelic series); with PRRX1 [6], 9.63 upbm affinity estimate (log intensity, higher = more binding, comparable within an allelic series).

Consider CTGTCCAC, for which the binding signal with ALX4 [1] was 7.93 upbm affinity estimate (log intensity, higher = more binding, comparable within an allelic series); with ALX4 [3], 8.3 upbm affinity estimate (log intensity, higher = more binding, comparable within an allelic series).

GAGGGAGC: the binding signal in the test with ALX4 [1] is 8.04 upbm affinity estimate (log intensity, higher = more binding, comparable within an allelic series); with ALX4 [3], 8.01 upbm affinity estimate (log intensity, higher = more binding, comparable within an allelic series).

On to CCCGACAG, for which the binding signal is 8.07 upbm affinity estimate (log intensity, higher = more binding, comparable within an allelic series) with ALX4 [1] and 8.17 upbm affinity estimate (log intensity, higher = more binding, comparable within an allelic series) in the test with ALX4 [3].

CGGCGGGC: the binding signal was 8.42 upbm affinity estimate (log intensity, higher = more binding, comparable within an allelic series) with ALX4 [1] and 8.3 upbm affinity estimate (log intensity, higher = more binding, comparable within an allelic series) with ALX4 [3].

Consider GGGTGACC, for which the binding signal with ALX4 [1] was 8.07 upbm affinity estimate (log intensity, higher = more binding, comparable within an allelic series); with ALX4 [3] it was 8.31 upbm affinity estimate (log intensity, higher = more binding, comparable within an allelic series).

Regarding CCATTATC, the binding signal was 11.3 upbm affinity estimate (log intensity, higher = more binding, comparable within an allelic series) with ALX4 [1] and 10.2 upbm affinity estimate (log intensity, higher = more binding, comparable within an allelic series) in the test with ALX4 [3].

Consider ATAAGCAC, for which the binding signal was 9.96 upbm affinity estimate (log intensity, higher = more binding, comparable within an allelic series) with ALX4 [1] and 9.46 upbm affinity estimate (log intensity, higher = more binding, comparable within an allelic series) in the test with ALX4 [3].

For the sequence AACGACAT, the binding signal was 9.98 upbm affinity estimate (log intensity, higher = more binding, comparable within an allelic series) with ALX4 [1] and 9.4 upbm affinity estimate (log intensity, higher = more binding, comparable within an allelic series) with ALX4 [3].

Regarding TCAATGAA, the binding signal with ALX4 [1] is 10.1 upbm affinity estimate (log intensity, higher = more binding, comparable within an allelic series); with ALX4 [3], 9.63 upbm affinity estimate (log intensity, higher = more binding, comparable within an allelic series).

On to AGCCGTGC, for which the binding signal was 7.92 upbm affinity estimate (log intensity, higher = more binding, comparable within an allelic series) in the test with ALX4 [1] and 8.07 upbm affinity estimate (log intensity, higher = more binding, comparable within an allelic series) in the test with ALX4 [3].

Regarding ATAATACA, the binding signal with ALX4 [1] is 11.1 upbm affinity estimate (log intensity, higher = more binding, comparable within an allelic series); in the test with ALX4 [3] it was 10.4 upbm affinity estimate (log intensity, higher = more binding, comparable within an allelic series).

On to CCCGGAAG, for which the binding signal with ALX4 [1] was 7.9 upbm affinity estimate (log intensity, higher = more binding, comparable within an allelic series); in the test with ALX4 [3], 8.04 upbm affinity estimate (log intensity, higher = more binding, comparable within an allelic series).

AGAGAGCG: the binding signal in the test with ALX4 [1] is 8.15 upbm affinity estimate (log intensity, higher = more binding, comparable within an allelic series); with ALX4 [3], 8.26 upbm affinity estimate (log intensity, higher = more binding, comparable within an allelic series).

GGCATGCC: the binding signal with ALX4 [1] is 8.37 upbm affinity estimate (log intensity, higher = more binding, comparable within an allelic series); in the test with ALX4 [3], 8.31 upbm affinity estimate (log intensity, higher = more binding, comparable within an allelic series).

In the case of CTCTAGGA, the binding signal in the test with ALX4 [1] is 8.21 upbm affinity estimate (log intensity, higher = more binding, comparable within an allelic series); in the test with ALX4 [3] it was 8.12 upbm affinity estimate (log intensity, higher = more binding, comparable within an allelic series).

For GCATTTGA, the binding signal with ALX4 [1] is 9.56 upbm affinity estimate (log intensity, higher = more binding, comparable within an allelic series); in the test with ALX4 [3], 9.16 upbm affinity estimate (log intensity, higher = more binding, comparable within an allelic series).

GCAGACCC: the binding signal in the test with ALX4 [1] was 7.9 upbm affinity estimate (log intensity, higher = more binding, comparable within an allelic series); with ALX4 [3] it was 8.2 upbm affinity estimate (log intensity, higher = more binding, comparable within an allelic series).

For ACGCGGGA, the binding signal was 8.23 upbm affinity estimate (log intensity, higher = more binding, comparable within an allelic series) with ALX4 [1] and 8.27 upbm affinity estimate (log intensity, higher = more binding, comparable within an allelic series) in the test with ALX4 [3].

With TATTTTGA, the binding signal with ALX4 [1] is 9.82 upbm affinity estimate (log intensity, higher = more binding, comparable within an allelic series); with ALX4 [3], 9.39 upbm affinity estimate (log intensity, higher = more binding, comparable within an allelic series).

CCAGGACG: the binding signal with ALX4 [1] is 8.2 upbm affinity estimate (log intensity, higher = more binding, comparable within an allelic series); with ALX4 [3], 8.31 upbm affinity estimate (log intensity, higher = more binding, comparable within an allelic series).

Regarding CCTCAGGC, the binding signal with ALX4 [1] was 8.2 upbm affinity estimate (log intensity, higher = more binding, comparable within an allelic series); with ALX4 [3], 8.19 upbm affinity estimate (log intensity, higher = more binding, comparable within an allelic series).

For the sequence GTAAAATA, the binding signal is 10.2 upbm affinity estimate (log intensity, higher = more binding, comparable within an allelic series) with ALX4 [1] and 9.6 upbm affinity estimate (log intensity, higher = more binding, comparable within an allelic series) with ALX4 [3].

In the case of CGACATCC, the binding signal is 7.95 upbm affinity estimate (log intensity, higher = more binding, comparable within an allelic series) with ALX4 [1] and 8.23 upbm affinity estimate (log intensity, higher = more binding, comparable within an allelic series) with ALX4 [3].

Turning to CGTAATCA, the binding signal was 11.9 upbm affinity estimate (log intensity, higher = more binding, comparable within an allelic series) in the test with ALX4 [1] and 10.6 upbm affinity estimate (log intensity, higher = more binding, comparable within an allelic series) with ALX4 [3].

Consider CCGCGAAG, for which the binding signal is 8.14 upbm affinity estimate (log intensity, higher = more binding, comparable within an allelic series) with ALX4 [1] and 8.32 upbm affinity estimate (log intensity, higher = more binding, comparable within an allelic series) with ALX4 [3].

As for CTCGATCC, the binding signal in the test with ALX4 [1] is 8.2 upbm affinity estimate (log intensity, higher = more binding, comparable within an allelic series); with ALX4 [3], 8.33 upbm affinity estimate (log intensity, higher = more binding, comparable within an allelic series).

For the sequence CATGGGGG, the binding signal with ALX4 [1] was 7.84 upbm affinity estimate (log intensity, higher = more binding, comparable within an allelic series); with ALX4 [3] it was 7.96 upbm affinity estimate (log intensity, higher = more binding, comparable within an allelic series).

Take CGTGCTCC: the binding signal with ALX4 [1] is 8.3 upbm affinity estimate (log intensity, higher = more binding, comparable within an allelic series); with ALX4 [3], 8.41 upbm affinity estimate (log intensity, higher = more binding, comparable within an allelic series).

As for GGTGGCCA, the binding signal was 8.06 upbm affinity estimate (log intensity, higher = more binding, comparable within an allelic series) in the test with ALX4 [1] and 8.37 upbm affinity estimate (log intensity, higher = more binding, comparable within an allelic series) with ALX4 [3].

Regarding AGCAGCTC, the binding signal was 8.01 upbm affinity estimate (log intensity, higher = more binding, comparable within an allelic series) in the test with ALX4 [1] and 8.09 upbm affinity estimate (log intensity, higher = more binding, comparable within an allelic series) in the test with ALX4 [3].

Take ACAGCTCT: the binding signal was 8.24 upbm affinity estimate (log intensity, higher = more binding, comparable within an allelic series) with ALX4 [1] and 8.19 upbm affinity estimate (log intensity, higher = more binding, comparable within an allelic series) with ALX4 [3].

Take ATCAATCA: the binding signal is 11.7 upbm affinity estimate (log intensity, higher = more binding, comparable within an allelic series) with ALX4 [1] and 10.5 upbm affinity estimate (log intensity, higher = more binding, comparable within an allelic series) in the test with ALX4 [3].

Turning to ATTGGTGA, the binding signal with ALX4 [1] was 10.4 upbm affinity estimate (log intensity, higher = more binding, comparable within an allelic series); with ALX4 [3], 9.78 upbm affinity estimate (log intensity, higher = more binding, comparable within an allelic series).

CAGTCGCC: the binding signal with ALX4 [1] was 8.23 upbm affinity estimate (log intensity, higher = more binding, comparable within an allelic series); with ALX4 [3], 8.19 upbm affinity estimate (log intensity, higher = more binding, comparable within an allelic series).

On to CGATATAA, for which the binding signal is 10.2 upbm affinity estimate (log intensity, higher = more binding, comparable within an allelic series) with ALX4 [1] and 9.67 upbm affinity estimate (log intensity, higher = more binding, comparable within an allelic series) with ALX4 [3].

Turning to CGACGCAG, the binding signal with ALX4 [1] is 7.86 upbm affinity estimate (log intensity, higher = more binding, comparable within an allelic series); in the test with ALX4 [3], 7.87 upbm affinity estimate (log intensity, higher = more binding, comparable within an allelic series).

For the sequence CTCCCTTC, the binding signal with ALX4 [1] is 7.88 upbm affinity estimate (log intensity, higher = more binding, comparable within an allelic series); with ALX4 [3], 8.19 upbm affinity estimate (log intensity, higher = more binding, comparable within an allelic series).

Consider CTCCGGCC, for which the binding signal in the test with ALX4 [1] is 8.03 upbm affinity estimate (log intensity, higher = more binding, comparable within an allelic series); with ALX4 [3], 8.06 upbm affinity estimate (log intensity, higher = more binding, comparable within an allelic series).

ATTAACCA: the binding signal with ALX4 [1] is 12.4 upbm affinity estimate (log intensity, higher = more binding, comparable within an allelic series); with ALX4 [3], 11.3 upbm affinity estimate (log intensity, higher = more binding, comparable within an allelic series).

On to CTATAATA, for which the binding signal is 11.6 upbm affinity estimate (log intensity, higher = more binding, comparable within an allelic series) in the test with ALX4 [1] and 10.8 upbm affinity estimate (log intensity, higher = more binding, comparable within an allelic series) in the test with ALX4 [3].

Take CGCCCTTC: the binding signal is 8.03 upbm affinity estimate (log intensity, higher = more binding, comparable within an allelic series) with ALX4 [1] and 8.24 upbm affinity estimate (log intensity, higher = more binding, comparable within an allelic series) with ALX4 [3].

With CTCGGGTC, the binding signal is 8.18 upbm affinity estimate (log intensity, higher = more binding, comparable within an allelic series) with ALX4 [1] and 8.25 upbm affinity estimate (log intensity, higher = more binding, comparable within an allelic series) with ALX4 [3].

In the case of CCTAGGAC, the binding signal with ALX4 [1] was 7.82 upbm affinity estimate (log intensity, higher = more binding, comparable within an allelic series); in the test with ALX4 [3], 8.1 upbm affinity estimate (log intensity, higher = more binding, comparable within an allelic series).

Regarding CCGTAGCC, the binding signal with ALX4 [1] was 8.11 upbm affinity estimate (log intensity, higher = more binding, comparable within an allelic series); in the test with ALX4 [3] it was 8.21 upbm affinity estimate (log intensity, higher = more binding, comparable within an allelic series).

As for TCGGCCGA, the binding signal with ALX4 [1] was 7.94 upbm affinity estimate (log intensity, higher = more binding, comparable within an allelic series); with ALX4 [3], 8.39 upbm affinity estimate (log intensity, higher = more binding, comparable within an allelic series).

As for CGCCTTGA, the binding signal in the test with ALX4 [1] was 8.09 upbm affinity estimate (log intensity, higher = more binding, comparable within an allelic series); with ALX4 [3], 8.15 upbm affinity estimate (log intensity, higher = more binding, comparable within an allelic series).
